Test [1] can be described thus: cAMP Responsive Elements (CRE) small molecule antagonists, cell-based qHTS assay: qHTS cell viability counter screen (AID 2060913). Further: nearly all actives have a fitted effect of over 40% in size. Further: potency means the concentration at half of the fitted maximal effect. The procedure, abridged:
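CRE-bla HEK293T cells (2,000/well, 18 h) given compound plus NKH477 0.25 uM final for 3 h at 37C; viability counter-screen by CellTiter-Glo luminescence in same wells after 30 min.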

The nature of test [2]: cAMP Responsive Elements (CRE) small molecule agonists, cell-based qHTS assay: qHTS cell viability counter screen (AID 2060914). Further: nearly all actives have a fitted effect of over 50% in size. Put shortly: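 CRE-bla HEK293T cells in 10% dialyzed FBS medium were exposed to compounds for 3 h at 37C after 18 h plating. CellTiter-Glo was then added in the same wells, and luminescence was read after 30 min at room temperature.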

Results filed as inconclusive are left out. A number with no mark means an inactive call. The source made the active and inactive calls. The call rests on the fitted dose curve; in most records, active means well fitted cell-killing curve with a large enough effect in the repeat runs; inconclusive means weak or mixed curves, or effect the other way; inactive means flat fitted curve, though single readings scatter.
On the % scale 0 is the no-effect control and ±100 the full control effect.

As to `COc1cc(S(=O)(=O)Nc2ccccc2)c(OC)cc1N`, the Potency result in test [1] and in test [2] was “inactive” in each case.

With `CC1=CC(C)C(C=O)CC1` (configuration not stated), the Potency result in test [1] and in test [2] was “inactive” each time.

Take `CCCCCCCCCCOC(C)=O`: the Potency result in test [1] and in test [2] was “inactive” in each case.

Regarding `c1ccc2c(c1)CCc1ccccc1N2`, the Potency result in test [1] and in test [2] was “inactive” throughout.

Turning to `CCOC(=O)C1=NOC(c2ccccc2)(c2ccccc2)C1`, the Potency entry in test [1] and in test [2] was “inactive” throughout.

Regarding `CC(=O)OC[C@H]1O[C@@H](n2ncc(=O)[nH]c2=O)[C@H](OC(C)=O)[C@@H]1OC(C)=O`, the Potency entry in test [1] and in test [2] was “inactive” each time.

Take `O=C1c2ccccc2C(=O)c2cc(Cl)ccc21`: the viability change, negative = cytotoxic in test [1] was -0.399% [at 8.39 µM]. Also, in test [2], the activity change, negative = cytotoxicity is 2.19% [at 8.39 µM].

As to `CCCCCCCC/C=C\CCCCCCCC(=O)N(C)CC(=O)O`, the Potency entry in test [1] and in test [2] was “inactive” in each case.

In the case of `O=S1(=O)CCCC1`, the Potency entry in test [1] and in test [2] was “inactive” each time.

Regarding `CCCOCCO`, the Potency result in test [1] and in test [2] was “inactive” in each case.

In the case of `CC(C)CCCCCCCOC(=O)CCCCC(=O)OCCCCCCCC(C)C`, the Potency result in test [1] and in test [2] was “inactive” in each case.

Consider `On1ccccc1=S`, for which the Potency in test [1] is 9.59 µM (active). In addition, in test [2], the Potency entry was “inactive”.

`C[C@](N)(Cc1ccc(O)cc1)C(=O)O`: the viability change, negative = cytotoxic in test [1] was -1.28% [at 8.39 µM]. The activity change, negative = cytotoxicity in test [2] was -8.98% [at 8.39 µM].

Turning to `CC/C(=C(/CC)c1ccc(O)cc1)c1ccc(O)cc1`, the Potency result in test [1] and in test [2] was “inactive” each time.

On to `O=[N+]([O-])c1cc(Cl)c(Cl)c(Cl)c1Cl`, for which the Potency entry in test [1] and in test [2] was “inactive” throughout.

In the case of `CCOC(=O)c1ccccc1C(=C1C=C(Br)C(=O)C(Br)=C1)c1cc(Br)c(O)c(Br)c1`, the Potency result in test [1] and in test [2] was “inactive” each time.

`O=C(O)c1cccc(C(=O)O)n1`: the Potency result in test [1] and in test [2] was “inactive” throughout.

As to `CCCC(=O)Nc1ccc(OCC(O)CNC(C)C)c(C(C)=O)c1` (configuration not stated), the Potency result in test [1] and in test [2] was “inactive” in each case.

As to `CC[N+](C)(CC)CC`, the Potency result in test [1] and in test [2] was “inactive” each time.

Regarding `OC(CCCN1CCCCC1)(c1ccccc1)c1ccccc1`, the Potency result in test [1] and in test [2] was “inactive” throughout.

For the compound `C=CCCCCCCCCCCCCCCCC`, the viability change, negative = cytotoxic in test [1] was -4.37% [at 8.39 µM]. Further, the activity change, negative = cytotoxicity in test [2] is -18.5% [at 8.39 µM].

On to `Cn1cc(C(=O)[C@@H]2CCc3nc[nH]c3C2)c2ccccc21`, for which the Potency result in test [1] and in test [2] was “inactive” in each case.

For the compound `Nc1nc2c(ncn2COCCO)c(=O)[nH]1`, the Potency entry in test [1] and in test [2] was “inactive” in each case.

Consider `N#CCc1ccccc1[N+](=O)[O-]`, for which the Potency result in test [1] and in test [2] was “inactive” throughout.

Consider `CCCCCc1ccc(N)cc1`, for which the Potency result in test [1] and in test [2] was “inactive” each time.

In the case of `CC(C)(C)C1CCC(=O)CC1`, the Potency entry in test [1] and in test [2] was “inactive” each time.

As for `Cc1nnc(NS(=O)(=O)c2ccc(N)cc2)s1`, the Potency entry in test [1] and in test [2] was “inactive” in each case.

For the compound `Cc1cc2nc3c(=O)[nH]c(=O)nc-3n(C[C@H](O)[C@H](O)[C@H](O)CO)c2cc1C`, the Potency entry in test [1] and in test [2] was “inactive” each time.

For the compound `CC(C)(O)CCCC1=CCC(C=O)CC1` (configuration not stated), the Potency result in test [1] and in test [2] was “inactive” throughout.

For `CC[C@]12CCCN3CCc4c(n(c5ccccc45)C(=O)C1)[C@@H]32`, the Potency entry in test [1] and in test [2] was “inactive” each time.

For `CCOC(=O)c1ccc(NC(=O)CN2CCCCC2)cc1`, the Potency entry in test [1] and in test [2] was “inactive” in each case.

In the case of `O=C(Cl)c1cc(C(=O)Cl)cc(C(=O)Cl)c1`, the Potency entry in test [1] and in test [2] was “inactive” in each case.

Turning to `CNc1ccc([N+](=O)[O-])cc1`, the Potency entry in test [1] and in test [2] was “inactive” throughout.

For `CC(O)C1CCCCC1` (configuration not stated), the Potency result in test [1] and in test [2] was “inactive” throughout.

As for `CC(=O)Nc1cc(S(=O)(=O)O)cc2cc(S(=O)(=O)O)c(N=Nc3ccccc3)c(O)c12`, the Potency result in test [1] and in test [2] was “inactive” throughout.

As to `N[C@@H](Cc1c[nH]c2ccc(O)cc12)C(=O)O`, the Potency entry in test [1] and in test [2] was “inactive” in each case.

Take `O=C(CO)[C@@H](O)[C@H](O)[C@H](O)CO`: the Potency result in test [1] and in test [2] was “inactive” in each case.

Regarding `CCCCN(CCCC)CC(O)c1cc(Cl)cc2c1-c1ccc(Cl)cc1/C2=C/c1ccc(Cl)cc1` (configuration not stated), the Potency entry in test [1] and in test [2] was “inactive” in each case.

For the compound `O=C(c1ccc(F)cc1)C1CCN(CCn2c(=O)[nH]c3ccccc3c2=O)CC1`, the Potency result in test [1] and in test [2] was “inactive” throughout.

`CCCOc1ccc2nc(NC(=O)OC)[nH]c2c1`: the Potency entry in test [1] and in test [2] was “inactive” throughout.

On to `C=C(C)C(=O)OCCC[Si](Cl)(Cl)Cl`, for which the Potency entry in test [1] and in test [2] was “inactive” in each case.

For the compound `C[Si](C)(C)O[Si](O)(O)O`, the Potency entry in test [1] and in test [2] was “inactive” each time.

On to `NCCNCCNCCNCCN`, for which the Potency entry in test [1] and in test [2] was “inactive” throughout.

For the compound `C/C=C/c1ccc(OC)cc1`, the Potency entry in test [1] and in test [2] was “inactive” throughout.

As to `C1CCN2C[C@@H]3C[C@@H](CN4CCCC[C@@H]34)[C@H]2C1`, the Potency result in test [1] and in test [2] was “inactive” in each case.

On to `CCCCCOc1ccc(C2SC(=O)NC2=O)cc1OCC` (configuration not stated), for which the Potency result in test [1] and in test [2] was “inactive” in each case.

`CC(C)OCCO`: the Potency result in test [1] and in test [2] was “inactive” each time.

In the case of `COc1cc(CCC(C)=O)ccc1O`, the Potency entry in test [1] and in test [2] was “inactive” each time.

With `CC(C)(C)N(CCO)CCO`, the Potency result in test [1] and in test [2] was “inactive” in each case.

As for `Cc1ccc(C(=O)c2ccc(CC(=O)O)n2C)cc1`, the Potency entry in test [1] and in test [2] was “inactive” throughout.

With `O=c1[nH]c(=O)n([C@H]2C[C@H](O)[C@@H](CO)O2)cc1I`, the Potency result in test [1] and in test [2] was “inactive” each time.

The values above are taken from PubChem BioAssay (Tox21).
